# CYP2C19 activ: human CYP2C19 activators, primary screen, biochemical, luminescence | recombinant CYP2C19, luciferin-H EGE luminescence; stronger effect = higher value; 0 = fully inhibited enzyme, 1 = untreated enzyme | AID 1025, 2008 | 96,000 tested, under 10 active | Cytochrome P450 2C19 (Homo sapiens), P33261 | activation factor at 5 µM;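 active = activation factor of at least 2 at 5 µM in the primary screen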;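 note: 0 = wells with 2.5 mM tranylcypromine and 1 = vehicle-only wells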
# CYP2C9 act: human CYP2C9 activators, primary screen, biochemical, luminescence; Cytochrome P450 2C9 (Homo sapiens), P11712; recombinant CYP2C9, luciferin-H conversion; stronger effect = higher value; factor 1 = untreated enzyme, 0 = blocked; activation factor at 5 µM; 96,000 tested, 1.4% active;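 active = activation factor of 2 or more for CYP2C9 at a 5 µM dose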;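 note: 0 = sulfaphenazole-blocked wells and 1 = vehicle-only wells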
# PLK1 kinase inh: human PLK1 kinase inhibitors, primary screen, biochemical, TR-FRET; inhibition, % at 10 µM; Serine/threonine-protein kinase PLK1 (Homo sapiens), P53350; recombinant PLK1 kinase, TR-FRET peptide phosphorylation; 97,000 tested, 0.53% active;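 active = inhibition of 50% or more in the single-concentration screen; inactive = inhibition below 50%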;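 note: 0% = DMSO max control and 100% = H-89 dihydrochloride min control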
# Target sequence (P53350 whole entry, looked up): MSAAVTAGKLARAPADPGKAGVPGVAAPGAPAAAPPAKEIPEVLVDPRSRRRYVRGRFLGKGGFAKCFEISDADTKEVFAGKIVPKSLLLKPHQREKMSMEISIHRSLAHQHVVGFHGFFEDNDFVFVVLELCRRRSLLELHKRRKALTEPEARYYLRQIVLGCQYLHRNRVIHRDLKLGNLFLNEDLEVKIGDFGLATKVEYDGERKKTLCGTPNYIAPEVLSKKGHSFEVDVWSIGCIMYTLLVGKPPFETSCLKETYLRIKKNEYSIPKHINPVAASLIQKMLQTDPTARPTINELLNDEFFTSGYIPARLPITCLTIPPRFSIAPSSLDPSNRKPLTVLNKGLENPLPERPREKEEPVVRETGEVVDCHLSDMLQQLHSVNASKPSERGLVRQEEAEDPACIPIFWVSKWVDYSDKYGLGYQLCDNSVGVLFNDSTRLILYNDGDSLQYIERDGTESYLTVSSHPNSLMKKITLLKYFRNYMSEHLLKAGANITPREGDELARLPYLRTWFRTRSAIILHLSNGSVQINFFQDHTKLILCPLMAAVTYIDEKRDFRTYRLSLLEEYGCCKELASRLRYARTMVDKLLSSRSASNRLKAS
# CYP2C19 inhib: blockers of cytochrome P450 2C19 activity – biochemical, luminescence, ADME assay, primary screen | P33261 | CYP2C19 Supersomes, luciferin-H EGE luminescence, 30 min | inhibition, % at 5 µM | 96,000 tested, 21% active | AID 778, 2007;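 active = CYP2C19 inhibition above a set limit at 5 µM in the primary screen, cut at about 50% in these data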;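 note: plate controls were negative control wells for no effect and 2.5 mM tranylcypromine positive control for full effect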
# CYP2C9 inh: blockers of cytochrome P450 2C9 activity – biochemical, luminescence, ADME assay, primary screen | P11712 | CYP2C9 Supersomes, luciferin-H conversion | inhibition, % at 5 µM | 96,000 tested, 20% active | AID 777, 2007;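 active = blocking of liver enzyme CYP2C9 beyond about 50% at 5 µM, limit read from the data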
# PLK1 PBD inh: Plk1 polo box domain binding inhibitors, primary screen, biochemical, fluorescence polarization | Serine/threonine-protein kinase PLK1 (Homo sapiens), P53350 | Plk1 PBD phosphopeptide binding | inhibition, %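 (tested at about 20 µM)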 | 97,000 tested, 0.13% active | AID 693, 2007; in the data active = inhibition above about 34%, passing the limit was not always enough
# An asterisk follows results filed as active; nt = no result shown. Compounds with a hit are over-represented: about 28% of the library has one in this group of screens.
SMILES,CYP2C19 activ,CYP2C9 act,PLK1 kinase inh,CYP2C19 inhib,CYP2C9 inh,PLK1 PBD inh
CN(CCc1ccccn1)S(=O)(=O)c1ccccc1F,0.4,1.3,2,64*,-33,-8
Cc1cc(C(=O)Nc2ccccc2)c(C)o1,0.4,0.8,-10,61*,20,-2
C=C(C)C(=O)OC1(C(F)(F)F)Oc2cc(C)ccc2NC1=O (centres undefined),0.4,0.6,-10,63*,39,-24
Cn1c(=O)c2cc(S(=O)(=O)Nc3cccc(F)c3)ccc2n(C)c1=O,0.2,0.2,-31,76*,83*,-12
O=S(=O)(c1ccc(Oc2ccc(Cl)cc2)c(S(=O)(=O)N2CCCCC2)c1)N1CCCCC1,0.9,0.6,-11,8,39,30
CCOc1ccccc1-c1nc(-c2ccc(C)nc2OC)no1,0.9,1.3,-18,13,-30,13
Cn1c(=O)c([N+](=O)[O-])c(NCc2ccccc2)c2ccccc21,1,1.1,-6,-5,-6,34
Clc1cccc(Cl)c1CON/C=N/c1ncnc2sccc12,0.8,1,-9,16,3,-22
Cc1ccc(NS(=O)(=O)c2cc(C(N)=O)ccc2C)cc1,0.1,0.3,6,94*,67*,7
O=C(OCC(=O)c1cccs1)c1ccccc1,0.5,0.5,nt,47,46,nt
CCC(=O)N1CCc2cc(Br)cc(S(=O)(=O)N3CCCCCC3)c21,nt,nt,-9,nt,nt,-12
Cn1c2ccccc2c2ncn(CCCN3CCOCC3)c(=O)c21,0.8,1.1,1,22,-7,7
Cn1cc(CNC(=O)COc2ccc(Cl)cc2Cl)cn1,0.1,1,-25,89*,2,-7
COc1ccc(S(=O)(=O)N(Cc2ccccc2)Cc2nc3ccccc3c(=O)[nH]2)cc1,0.4,0.5,-10,55*,49,20
Cc1ccc(Nc2nc(C(=O)N3CCC(C(=O)NCCN4CCOCC4)CC3)cs2)cc1,0.9,1.1,4,8,-9,-32
CCOc1ccccc1N1CCN(S(=O)(=O)c2cccs2)CC1,0.1,0.1,-15,93*,91*,19
Cc1c(C(=O)NCC2COc3ccccc3O2)oc2ccc(S(=O)(=O)N3CCOCC3)cc12 (centres undefined),0.8,0.4,-5,18,56*,-1
Cc1ccccc1OCC(=O)Nc1cccc(NC(=O)c2ccco2)c1,0.3,0.8,-1,72*,19,3
CCN1CCCC1CNC(=O)C(=O)Nc1ccccc1OC (centres undefined),1,1.1,-2,-4,-6,-17
CC(=O)Nc1ccccc1-c1nnc(SCc2ccccc2Cl)[nH]c1=O,0.9,0,-9,6,99*,-5
c1csc(-c2nn[nH]n2)c1,0.1,0.6,-12,95*,36,-9
CCN(CC)C(=S)SCC(=O)Nc1ccc(F)cc1,0.6,0.9,-11,37,8,-29
O=C(c1ccccc1NS(=O)(=O)c1ccc(Br)s1)N1CCOCC1,0.6,1.1,-5,45,-12,-15
CCCCC(=O)Nc1ccc(C(=O)OC2CCCCC2)cc1,0.3,0.1,0,74*,91*,3
Cc1ccc(-c2nc(CS(=O)(=O)CC(=O)NCCCN3CCN(C)CC3)c(C)o2)cc1,1,1,28,1,2,-10
SMILES,CYP2C19 activ,CYP2C9 act,PLK1 kinase inh,CYP2C19 inhib,CYP2C9 inh,PLK1 PBD inh
Cc1ccc2c(c1)[nH]c1c(N3CCN(Cc4ccc5c(c4)OCO5)CC3)ncnc12,0.2,0.1,nt,82*,93*,nt
CCOc1ccc(NC(=O)c2ccccc2CO)cc1,0.9,1.1,-3,8,-7,-11
CN(c1ccccc1C(=O)Nc1ccc2c(c1)OCO2)S(C)(=O)=O,nt,nt,2,nt,nt,-3
CC(C)c1ccc(C(C(=O)NC(C)(C)C)N(C(=O)CNC(=O)c2ccco2)c2cccnc2)cc1 (centres undefined),nt,nt,-13,nt,nt,1
C=CCN(CC=C)S(=O)(=O)c1ccc(NC(=S)NC(=O)c2ccc(-c3ccccc3)cc2)cc1,0.7,0.4,-15,34,62*,-12
Cc1nn(CC(=O)N2CCN(Cc3ccccc3)CC2)c(=O)c2ccccc12,0.3,1.1,nt,75*,-13,nt
Cn1c(SCc2nc(-c3cccs3)no2)nnc1C1CCCCC1,0.2,0.5,-14,78*,46,-6
Cn1ccnc1SCC(=O)Nc1cccc2ccccc12,0,1.6,-4,97*,-61,27
CCOc1ccc(C2C(C#N)=C(N)Oc3cc(C)n(Cc4ccco4)c(=O)c32)cc1OC (centres undefined),1,0.8,-10,4,16,-23
CC(C)NC(=O)NC(=O)COC(=O)C1CCCN1C(=O)c1cccs1 (centres undefined),0.9,0.8,-6,12,17,-1
O=C(C1CC1)N1CCN=C1SCc1ccccc1,0.2,0.8,nt,83*,16,nt
Cc1ccc(SCCNC(=O)C(C)C)cc1,0.9,0.9,0,11,8,13
CC1(C)Cc2c(c(N3CCOCC3)nc3sc(C(=O)N4CCCCC4)c(N)c23)CO1,1.1,0.8,nt,-6,25,nt
CC(C)(C)NC(=O)COc1ccc(-c2ccccc2)cc1,0.9,1.2,-1,10,-18,-23
CCCN1CCN(CCCNC(=O)C2CCCN(c3nnc(-n4cccc4)s3)C2)CC1 (centres undefined),1.2,1,-7,-18,-2,0
Nc1nnc(SCC(=O)NCCOc2ccccc2)s1,nt,nt,-5,nt,nt,11
Cc1cc(C(=O)NCc2ccccc2F)cs1,0.7,1.1,-5,30,-10,-29
O=C(Nc1cccc(-c2cn3cccnc3n2)c1)c1ccc(Br)o1,1,0.4,-5,-3,58*,-12
Cc1ccc(S(=O)(=O)N(C)c2ccc(C(=O)N3CCN(Cc4ccc5c(c4)OCO5)CC3)cc2)cc1,0.4,0.5,-3,55*,54*,-11
Cc1cccc(NC(=O)CN2C(=O)COc3ccc(Cl)cc32)c1,0.3,0.8,nt,72*,18,nt

# Screens as filed in PubChem.
